FPR ligand – human FPR ligand, with FPRL1 counter-screen; P21462; inhibition, % (no concentration beside the values); FPR-expressing cells, fluorescent ligand binding, flow cytometry; AID 440; 24,000 compounds, 0.74% hits
LNCaP diff act – activators of LNCaP prostate cell differentiation; flow cytometry side scatter, 4 d; 24,000 compounds, 0.56% hits; side scatter shift, % at 10 µM; AID 795;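 active = side scatter shift above 30%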;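 note: androgen-responsive LNCaP prostate cancer cells in charcoal-stripped serum medium; higher shift means more granular cells and more differentiation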
Jurkat autofluor – counter-screen for VLA-4 integrin: compound autofluorescence in Jurkat cells. flow cytometry; active compounds read high; 1 = vehicle-only cell background. fluorescence ratio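 (tested at 10 µM compound in the well)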. 24,000 compounds, 0.61% hits. AID 576;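 active = fluorescence ratio above 2.44, which is 1 plus 3 SD of all ratios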;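 note: green fluorescence of cells measured with 488 nm excitation and 530 nm emission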
VLA-4 antagonist – inhibition of LDV-FITC ligand binding to human VLA-4 integrin; P13612; Jurkat cells, LDV-FITC binding with Mn2+, flow cytometry; 100% = Mn2+-driven binding gain fully reversed; inhibition, % at 10 µM (by protocol); 24,000 compounds, 0.2% hits;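 active = inhibition above 50%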
FPRL1 binder – binds the human formylpeptide receptor-like-1 FPRL1. FPRL1-expressing cells, fluorescent ligand binding inhibition, flow cytometry. P25090. inhibition, % (concentration not given with the values). AID 441. 24,000 compounds, 0.3% hits
VLA-4 allo ag – allosterically activates the human VLA-4 integrin. P13612. Jurkat cells, LDV-FITC binding, flow cytometry. activation, % at 10 µM (by protocol). 24,000 tested, under 10 active;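 active = fluorescent ligand binding to cells raised by more than 40% of the manganese-induced maximum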
Each line names hits and unclear results; the compound was inactive in the other large screens. Shown are actives, neighbours in structure and some others; about 1.9% of the full set was active somewhere. Cut-off read from the data, not from the text of the source, unless noted: active = inhibition above about 30%; inconclusive = no clear call, values can overlap the other calls; inactive = below that.

CCOc1ccc(C2SCC(=O)Nc3c2c(=O)[nH]n3C2CCCCCC2)cc1 (stereo unspecified)	LNCaP diff act 34.0
Cc1ccc2c(c1)[C@@H]1CN(C)CC[C@@H]1N2C(=O)Nc1cccc(C(F)(F)F)c1	LNCaP diff act 55.0
COc1ccc(C2SCC(=O)Nc3c2c(=O)[nH]n3C2CCCCCC2)cc1OC (stereo unspecified)	none
Cc1cc(C)c(C(=O)CN2CCOCC2)c(C)c1	none
Cc1c(C(=O)N2CCC3(CC2)OCCO3)sc2ncnc(N3CCN(c4ccccn4)CC3)c12	none
O=c1c2ccccc2[se]n1-c1ccccc1	VLA-4 allo ag 40.0

Assay outcomes (PubChem BioAssay)
